Assay results from PubChem BioAssay (Tox21).
Results filed as inconclusive are left out. Where a call stands in place of a potency, no number is given. Values without a mark were called inactive. Calls of active or inactive are those of the source. Unless noted, calls come from the whole dose curve; as a rule, active = well fitted curve in the direction sought with a large enough effect in the repeat runs; inconclusive = weak or mixed curves; inactive = no such curve, though single readings can be large; an effect the other way counts as inactive or inconclusive.

Tests used:
[1] = biological target: Retinoic acid receptor RXR-alpha (Homo sapiens) (UniProt P19793); assay: qHTS assay to identify small molecule agonists of the RXR signaling pathway (AID 1159527; calls by dose curve; note: nearly all actives have a fitted effect of over 35% in size; note: potency is the fitted concentration of half-maximal effect)
Retinoic acid receptor RXR-alpha (Homo sapiens), sequence (P19793 whole entry, looked up): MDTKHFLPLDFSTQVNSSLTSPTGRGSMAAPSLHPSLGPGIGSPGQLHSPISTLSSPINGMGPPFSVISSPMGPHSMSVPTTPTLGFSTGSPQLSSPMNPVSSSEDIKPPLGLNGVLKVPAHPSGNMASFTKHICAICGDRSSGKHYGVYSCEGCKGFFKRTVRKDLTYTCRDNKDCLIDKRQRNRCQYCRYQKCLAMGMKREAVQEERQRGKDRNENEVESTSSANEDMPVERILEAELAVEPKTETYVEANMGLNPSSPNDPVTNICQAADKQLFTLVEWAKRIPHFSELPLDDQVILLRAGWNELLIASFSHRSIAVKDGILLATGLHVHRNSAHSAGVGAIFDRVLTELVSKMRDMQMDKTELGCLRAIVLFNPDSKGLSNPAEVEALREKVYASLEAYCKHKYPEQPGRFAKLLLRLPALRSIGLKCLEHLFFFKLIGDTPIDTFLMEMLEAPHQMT
Outline: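 Read-out: beta-lactamase FRET ratio (405 nm excitation, 460 and 530 nm emission) after 2 hr substrate loading at room temperature. Cells were RXR-alpha-UAS-bla HEK 293T treated with compounds for 16 hr in 2% charcoal-stripped FBS medium.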

[2] = qHTS assay to identify small molecule agonists of the RXR signaling pathway - cell viability counter screen (AID 1159529); note: series mostly up to about 77 µM; nearly all actives have a fitted effect of over 50% in size
Outline: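 HEK 293T RXRa-bla cells, 2% CS-FBS; 5 h settle; cpd 16 h 37 C, 5% CO2; CellTiter-Glo 30 min RT, luminescence. Tetraoctyl ammonium bromide as positive control.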

[3] = qHTS assay to identify small molecule antagonists of the retinoid acid receptor (RAR) signaling pathway - cell viability counter screen (AID 1159551); note: nearly all actives have a fitted effect of over 35% in size
Outline: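 C3RL4 RARE-luciferase cells, 1,000/well, incubated overnight, then dosed with compound plus 1 uM retinol (final). After 6 hr at 37 C, viability read by CellTiter-Glo ATP luminescence following 30 min at room temperature.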

[4] = qHTS assay to identify small molecule agonists of the retinoic acid receptor (RAR) signaling pathway (AID 1159553); note: potency is the fitted concentration of half-maximal effect
Outline: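 C3RL4 RARE-luciferase cells were seeded at 1,000/well and grown overnight at 37 C, then exposed to compounds for 6 hr at 37 C, 5% CO2. Luciferase reagent was added and luminescence was read after 30 min at room temperature.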

[5] = qHTS assay to identify small molecule antagonists of the estrogen related receptor (ERR) signaling pathway from Tox21 library - cell viability counter screen (AID 1224834); note: nearly all actives have a fitted effect of over 30% in size
Outline: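 ERR reporter cells, 2,000 per well, rested 6 h, then exposed to compound in DMSO for 17.5 hours at 37 C. Viability read as fluorescence after 30 min with CellTiter-Fluor.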

[6] = biological target: Luciferin 4-monooxygenase (Photinus pyralis) (UniProt P08659); assay: qHTS assay to identify small molecule inhibitors of firefly luciferase (AID 1224835); note: nearly all actives have a fitted effect of over 25% in size; note: potency is the fitted concentration of half-maximal effect
Luciferin 4-monooxygenase (Photinus pyralis), sequence (P08659 whole entry, looked up): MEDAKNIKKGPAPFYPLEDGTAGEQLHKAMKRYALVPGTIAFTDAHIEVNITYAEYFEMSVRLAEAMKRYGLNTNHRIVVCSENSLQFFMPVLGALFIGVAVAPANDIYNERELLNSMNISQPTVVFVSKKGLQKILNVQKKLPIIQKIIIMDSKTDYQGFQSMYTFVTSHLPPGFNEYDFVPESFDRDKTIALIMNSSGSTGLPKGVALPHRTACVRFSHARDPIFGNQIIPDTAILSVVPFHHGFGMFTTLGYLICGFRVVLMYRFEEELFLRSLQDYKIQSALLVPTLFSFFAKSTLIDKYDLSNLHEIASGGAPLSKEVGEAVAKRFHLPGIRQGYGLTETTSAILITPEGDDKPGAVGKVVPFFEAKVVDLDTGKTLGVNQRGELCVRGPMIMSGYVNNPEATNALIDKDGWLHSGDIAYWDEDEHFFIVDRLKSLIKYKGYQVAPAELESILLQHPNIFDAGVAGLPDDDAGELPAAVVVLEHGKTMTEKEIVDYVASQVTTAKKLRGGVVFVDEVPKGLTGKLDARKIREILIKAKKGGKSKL
Outline: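 Biochemical qHTS: compounds run as interplate titrations against purified firefly enzyme, with D-luciferin and ATP each at its KM concentration. Light output recorded by CCD imaging.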

[7] = qHTS assay to identify small molecule agonists of the constitutive androstane receptor (CAR) signaling pathway - cell viability counter screen (AID 1224836); note: series mostly up to about 92 µM; nearly all actives have a fitted effect of over 45% in size
Outline: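 HepG2-CYP2B6-hCAR, 2500 cells/well, 4 h pre-incubation; cpd 15 conc + PK11195 0.75 uM final; 23 h, 37 C/5% CO2; CellTiter-Fluor, fluorescence.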

[8] = qHTS assay to identify small molecule antagonists of the constitutive androstane receptor (CAR) signaling pathway - cell viability counter screen (AID 1224837); note: series mostly up to about 92 µM; nearly all actives have a fitted effect of over 45% in size
Outline: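 HepG2 cells stably carrying hCAR and CYP2B6-2.2kb reporter, stimulated with 50 nM CITCO and compounds at 15 concentrations for 23 h at 37 C. Viability measured by CellTiter-Fluor fluorescence.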

[9] = qHTS assay to identify small molecule antagonists of the estrogen related receptor signaling pathway with the pleiotropic PPARgamma coactivator (PGC) from Tox21 10K library - cell viability counter screen (AID 1224840; active = well fitted cell-killing curve with a large enough effect in the repeat runs, not every such curve was filed as active; note: nearly all actives have a fitted effect of over 40% in size)
Outline: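 PGC/ERR cells (2,000/well) plated 6 h, then compound-treated for 17.5 h at 37 C. Viability measured by CellTiter-Fluor fluorescence after 30 min at 37 C, multiplexed with the pathway assay.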

[10] = qHTS assay to identify small molecule antagonists of the estrogen related receptor signaling pathway with the pleiotropic PPARgamma coactivator (PGC) from Tox21 10K library (AID 1224841; call rule not given here; note: series mostly up to about 92 µM; actives are mostly falling curves and most rising ones were filed inactive; nearly all actives have a fitted effect of over 50% in size)
Outline: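 PGC/ERR cell line, 2,000 cells/well, pre-incubated 6 hours at 37 C, then exposed to compounds for 18 hours at 37 C; luciferase read with One-Glo luminescence after 30 min at room temperature.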

[11] = qHTS assay to identify small molecule agonists of the estrogen related receptor signaling pathway with the pleiotropic PPARgamma coactivator (PGC) from Tox21 10K library (AID 1224842); note: nearly all actives have a fitted effect of over 15% in size; note: potency is the fitted concentration of half-maximal effect
Outline: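 PGC/ERR reporter cell line, 2,000 cells per well, incubated 6 h at 37 C before 23 nL compound in DMSO was added. After 18 h at 37 C, One-Glo luminescence read following 30 min at room temperature.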

[12] = qHTS assay to identify small molecule antagonists of the retinoic acid receptor (RAR) signaling pathway (AID 1159552; note: nearly all actives have a fitted effect of over 50% in size)
Outline: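 Cells of the C3RL4 line were seeded, incubated overnight, then dosed with compounds in DMSO followed immediately by retinol (1 uM final). Six hours later luciferase detection reagent went in; signal was measured after 30 min at RT.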

[13] = biological target: Nuclear receptor subfamily 1 group I member 3 (Homo sapiens) (UniProt Q14994); assay: qHTS assay to identify small molecule antagonists of the constitutive androstane receptor (CAR) signaling pathway (AID 1224838); note: nearly all actives have a fitted effect of over 40% in size
Nuclear receptor subfamily 1 group I member 3 (Homo sapiens), sequence (Q14994 whole entry, looked up): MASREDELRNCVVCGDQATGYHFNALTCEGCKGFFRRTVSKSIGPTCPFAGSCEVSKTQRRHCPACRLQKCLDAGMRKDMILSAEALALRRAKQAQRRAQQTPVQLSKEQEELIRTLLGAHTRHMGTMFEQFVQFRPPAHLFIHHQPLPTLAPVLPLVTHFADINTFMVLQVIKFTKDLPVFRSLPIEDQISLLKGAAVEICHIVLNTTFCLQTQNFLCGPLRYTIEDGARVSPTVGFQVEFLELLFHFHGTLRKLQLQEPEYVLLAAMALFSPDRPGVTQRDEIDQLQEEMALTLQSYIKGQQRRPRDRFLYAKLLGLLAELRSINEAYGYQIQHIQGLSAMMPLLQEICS
Outline: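 HepG2 cells stably carrying hCAR and a CYP2B6-2.2kb luciferase reporter, seeded 4 hrs before compound (15 concentrations). Stimulated with 50 nM CITCO for 24 hr at 37 C. ONE-Glo luminescence read after 30 min at room temperature.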

[14] = biological target: Nuclear receptor subfamily 1 group I member 3 (Homo sapiens) (UniProt Q14994); assay: qHTS assay to identify small molecule agonists of the constitutive androstane receptor (CAR) signaling pathway (AID 1224839); note: series mostly up to about 92 µM; nearly all actives have a fitted effect of over 15% in size
Outline: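 HepG2-CYP2B6-hCAR cells, 2500/well, 4 h pre-incubation; compounds 15 conc.; PK11195 0.75 uM final; 24 h, 37 C/5% CO2; ONE-Glo luciferase read.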

For CCCCCCCCOC(=O)CCCCCCCCC(=O)OCCCCCCCC, the Potency [1] was 9.77 µM (active), the Potency [2] was “inactive” and the outcome [3] was “inactive”. The Potency [4] was “inactive”, the Potency [5] was “inactive” and the Potency [6] was “inactive”. For the same compound, the Potency [7] was “inactive”, the Potency [8] was “inactive” and the Potency [9] was “inactive”. The Potency [10] was “inactive” and the Potency [11] was “inactive”.

With O=S(=O)(O)C(F)(F)F the Potency [1] was “inactive”, the Potency [2] was “inactive” and the outcome [3] was “inactive”. The Potency [12] was “inactive”, the Potency [4] was “inactive” and the Potency [6] was “inactive”. The Potency [7] was “inactive”, the Potency [8] was “inactive” and the Potency [13] was “inactive”. The Potency [14] was “inactive”, the Potency [9] was “inactive” and the Potency [10] was “inactive”. For the same compound, the Potency [11] was “inactive”.

With OCCN(CCO)CCN(CCO)CCO the Potency [1] was “inactive”, the Potency [2] was “inactive” and the outcome [3] was “inactive”. For the same compound, the Potency [12] was “inactive”, the Potency [4] was “inactive” and the Potency [6] was “inactive”. The Potency [7] was “inactive”, the Potency [8] was “inactive” and the Potency [13] was “inactive”. The Potency [9] was “inactive”, the Potency [10] was “inactive” and the Potency [11] was “inactive”.

In the case of COc1cc(Cl)ccc1Cl, the Potency [1] is reported as “inactive”, the Potency [2] is reported as “inactive” and the outcome [3] is reported as “inactive”. The Potency [12] was “inactive”, the Potency [4] was “inactive” and the Potency [6] was “inactive”. The Potency [7] was “inactive”, the Potency [8] was “inactive” and the Potency [13] was “inactive”. For the same compound, the Potency [9] was “inactive”.

With CC1(C)C(=O)N(Cl)C(=O)N1Br the Potency [1] was “inactive”, the Potency [2] was “inactive” and the outcome [3] was “inactive”. For the same compound, the Potency [12] was “inactive”, the Potency [4] was “inactive” and the Potency [7] was “inactive”. The Potency [8] was “inactive”, the Potency [13] was “inactive” and the Potency [14] was “inactive”. The Potency [9] was “inactive”.

For CC(C)Nc1nc(N)nc(Cl)n1, the Potency [1] was “inactive”, the Potency [2] was “inactive” and the outcome [3] was “inactive”. The Potency [12] was “inactive”, the Potency [4] was “inactive” and the Potency [6] was “inactive”. The Potency [7] was “inactive”, the Potency [8] was “inactive” and the Potency [13] was “inactive”. The Potency [9] was “inactive”.

In the case of CCN(CC)CCNC(=O)COc1ccc(Cl)cc1, the Potency [1] is reported as “inactive”, the Potency [2] is reported as “inactive” and the Potency [12] is reported as “inactive”. For the same compound, the Potency [4] was “inactive”, the Potency [5] was “inactive” and the Potency [6] was “inactive”. For the same compound, the Potency [7] was “inactive”, the Potency [8] was “inactive” and the Potency [13] was “inactive”. The Potency [14] was “inactive” and the Potency [9] was “inactive”.

For CCCC(CCC)(C(=O)OCC)C(=O)OCC, the Potency [1] was “inactive”, the Potency [2] was “inactive” and the outcome [3] was “inactive”. For the same compound, the Potency [12] was “inactive”, the Potency [4] was “inactive” and the Potency [6] was “inactive”. For the same compound, the Potency [7] was “inactive”, the Potency [8] was “inactive” and the Potency [13] was “inactive”. The Potency [9] was “inactive”.

In the case of CC(C)C[C@H](NC(=O)OCC1c2ccccc2-c2ccccc21)C(=O)O, the Potency [1] is reported as “inactive”, the Potency [2] is reported as “inactive” and the outcome [3] is reported as “inactive”. For the same compound, the Potency [12] was “inactive”, the Potency [4] was 1.72 µM (active) and the Potency [6] was 3.56 µM (active). For the same compound, the Potency [9] was “inactive”, the Potency [10] was “inactive” and the Potency [11] was 15.4 µM (active).

For C[C@@H](N)C(=O)O, the Potency [1] was “inactive”, the Potency [2] was “inactive” and the outcome [3] was “inactive”. For the same compound, the Potency [12] was “inactive”, the Potency [5] was “inactive” and the Potency [6] was “inactive”. For the same compound, the Potency [7] was “inactive”, the Potency [8] was “inactive” and the Potency [13] was “inactive”. For the same compound, the Potency [14] was “inactive” and the Potency [9] was “inactive”.

With O=CCCc1ccccc1 the Potency [1] was 19.5 µM (active), the Potency [2] was “inactive” and the outcome [3] was “inactive”. For the same compound, the Potency [4] was “inactive”, the Potency [5] was “inactive” and the Potency [6] was “inactive”. For the same compound, the Potency [7] was “inactive”, the Potency [8] was “inactive” and the Potency [9] was “inactive”.

With C=CCCC=C the Potency [1] was “inactive”, the Potency [2] was “inactive” and the outcome [3] was “inactive”. The Potency [12] was “inactive”, the Potency [5] was “inactive” and the Potency [6] was “inactive”. For the same compound, the Potency [7] was “inactive”, the Potency [8] was “inactive” and the Potency [9] was “inactive”. For the same compound, the Potency [10] was “inactive”.

For OCc1ccccc1O, the Potency [1] was “inactive”, the Potency [2] was “inactive” and the outcome [3] was “inactive”. For the same compound, the Potency [12] was “inactive”, the Potency [4] was “inactive” and the Potency [6] was “inactive”. For the same compound, the Potency [7] was “inactive”, the Potency [8] was “inactive” and the Potency [13] was “inactive”. For the same compound, the Potency [9] was “inactive”.

In the case of CCCc1c2oc(C(=O)O)cc(=O)c2cc2c(=O)cc(C(=O)O)n(CC)c12, the Potency [1] is reported as “inactive”, the Potency [2] is reported as “inactive” and the outcome [3] is reported as “inactive”. The Potency [12] was “inactive”, the Potency [5] was “inactive” and the Potency [6] was “inactive”. The Potency [7] was “inactive”, the Potency [8] was “inactive” and the Potency [13] was “inactive”. For the same compound, the Potency [14] was “inactive”, the Potency [9] was “inactive” and the Potency [10] was “inactive”.

With CS(=O)(=O)c1ccc([C@@H](O)[C@@H](CF)NC(=O)C(Cl)Cl)cc1 the Potency [1] was “inactive”, the Potency [2] was “inactive” and the outcome [3] was “inactive”. For the same compound, the Potency [12] was “inactive”, the Potency [4] was “inactive” and the Potency [6] was “inactive”. For the same compound, the Potency [7] was “inactive”, the Potency [8] was “inactive” and the Potency [14] was “inactive”. The Potency [9] was “inactive”.

For CCC(=O)Nc1ccc(O)cc1, the Potency [1] was “inactive”, the Potency [2] was “inactive” and the Potency [12] was “inactive”. The Potency [4] was “inactive”, the Potency [5] was “inactive” and the Potency [6] was “inactive”. For the same compound, the Potency [7] was “inactive”, the Potency [8] was “inactive” and the Potency [9] was “inactive”.

With CC(Oc1c(Cl)cccc1Cl)C1=NCCN1 (centres undefined) the Potency [1] was “inactive”, the Potency [2] was “inactive” and the outcome [3] was “inactive”. The Potency [12] was “inactive”, the Potency [5] was “inactive” and the Potency [6] was “inactive”. For the same compound, the Potency [7] was “inactive”, the Potency [8] was “inactive” and the Potency [9] was “inactive”. The Potency [11] was “inactive”.

With NCCCN1CCN(CCCN)CC1 the Potency [1] was “inactive”, the Potency [2] was “inactive” and the Potency [12] was “inactive”. For the same compound, the Potency [4] was “inactive”, the Potency [5] was “inactive” and the Potency [6] was “inactive”. For the same compound, the Potency [7] was “inactive”, the Potency [8] was “inactive” and the Potency [13] was “inactive”. For the same compound, the Potency [14] was “inactive” and the Potency [9] was “inactive”.

For CN1CCN(N)CC1, the Potency [1] was “inactive”, the Potency [2] was “inactive” and the Potency [12] was “inactive”. For the same compound, the Potency [4] was “inactive”, the Potency [5] was “inactive” and the Potency [6] was “inactive”. The Potency [7] was “inactive”, the Potency [8] was “inactive” and the Potency [13] was “inactive”. For the same compound, the Potency [14] was “inactive” and the Potency [9] was “inactive”.
